# Results: PubChem BioAssay AID485347 (National Center for Advancing Translational Sciences (NCATS), 2010)
# About 1,200 (0.35%) of roughly 340,000 compounds were called active.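 Rule for the calls: active = potentiation over 3 SD above the plate norm (cut at about 30% in these data); inactive = the rest.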 Many of the other results were omitted from the sample, so actives are more common in it than they were.
# Molecular target: D(2) dopamine receptor (Homo sapiens) (UniProt P14416)
# Assay: HTS Assay for Positive Allosteric Modulators of the Human D2 Dopamine Receptor: Primary Screen for Potentiators; note: 0% is about no effect
# Conditions: HEK293 T-REx D2, calcium flux, EC20 dopamine potentiation; at 10 µM; hits give high values
# Text: NIH Chemical Genomics Center [NCGC] NIH Molecular Libraries Probe Centers Network [MLPCN] MLPCN Grant: NS064831-01 Assay Submitter (PI): David Sibley Dopamine receptors (DARs) are involved in the etiology and/or therapy of a number of neuropsychiatric and endocrine disorders. For instance, all receptor-based antiparkinsonian drugs work via stimulating the D2 DAR subtype whereas all FDA-approved antipsychotic agents are antagonists of this receptor. […] There are three different types of allosteric modulators that we are seeking, two of which will stimulate or augment receptor signaling, allosteric agonists and potentiators, while the third, allosteric antagonists, will attenuate receptor signaling. The present primary screening assay measures compound potentiation of an EC20 dopamine response by tracking calcium flux in a […], inducible Hek293 Trex D2 cell line.
# Freshly passaged cells are plated in 1536 well black, clear bottom plates at a density of 4000 cells/well in 3 ul of complete media containing 1x tetracycline inducer. After an overnight incubation at 30 C in 5% CO2, cells are loaded with 2 ul of the no wash Calcium Assay Kit (ABD Bioquest) and incubated at room temperature for 30 to 90 minutes. A 10 cycle (1 second/cycle) baseline measurement is taken and then the FDSS online 1536 pintool delivers 23 nl of compound library (as well as dopamine controls) to the plate. The plate is measured for kinetically at 1 cycle/sec for 180 seconds and is considered to be the agonist portion of the assay (eg, compounds which activate a positive calcium response during this portion are flagged as potential agonists). Following the 180 second read, 1 ul of an EC20 of dopamine is delivered by an onboard pipette head. Measurements are taken kinetically for an additional 180 seconds.
# Chain of D(2) dopamine receptor (Homo sapiens) (P14416 whole entry, looked up): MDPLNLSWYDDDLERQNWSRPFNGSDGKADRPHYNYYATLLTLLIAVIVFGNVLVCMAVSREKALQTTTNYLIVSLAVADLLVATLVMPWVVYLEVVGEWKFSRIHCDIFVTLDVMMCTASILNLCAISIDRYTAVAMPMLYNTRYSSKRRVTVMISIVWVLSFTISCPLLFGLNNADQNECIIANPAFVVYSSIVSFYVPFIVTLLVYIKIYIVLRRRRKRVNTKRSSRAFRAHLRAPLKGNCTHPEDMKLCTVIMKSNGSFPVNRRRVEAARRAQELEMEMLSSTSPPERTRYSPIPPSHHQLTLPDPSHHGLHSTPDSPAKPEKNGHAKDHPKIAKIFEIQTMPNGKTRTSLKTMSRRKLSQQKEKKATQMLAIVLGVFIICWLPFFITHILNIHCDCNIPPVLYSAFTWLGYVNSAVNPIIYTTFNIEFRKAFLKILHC
row,Structure (SMILES),potentiation
1,Cc1ccc(NC(=O)N(Cc2ccc3c(c2)OCO3)C2CCN(Cc3ccccc3)CC2)cc1F,2.88% (inactive)
2,COC(=O)C(c1ccccc1)N1CCCCCC1 (stereo not given),5.6% (inactive)
3,Cc1cccc(Cn2cccc(C(=O)Nc3ccc4c(c3)OCCO4)c2=O)c1,-8.38% (inactive)
4,O=C(NCC(c1cccnc1)N1CCN(c2ccccc2)CC1)Oc1ccccc1 (stereo not given),43.6% (active)
5,COc1ccccc1N1CCN(C(CNC(=O)Oc2ccccc2)c2cccnc2)CC1 (stereo not given),-0.508% (inactive)
